Source: PubChem BioAssay (NCI)
Compounds without any hit were thinned out: in the full panel of roughly 83,000, 20% have a hit.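 Activity criterion: percent growth below 10, measured after cells in 96-well plates were exposed to a single compound concentration for 48 hours.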 Active and inactive are the calls of the source.

What was measured:
Assay in all cases: NCI-60 one-dose screen, 48 h (100 = growth as untreated, 0 = no growth, -100 = all killed)
Details in all cases: 10 µM unless noted
SR leukemia = test system: SR leukemia
RPMI-8226 leukemia = test system: RPMI-8226 leukemia
OVCAR-8 ovarian = test system: OVCAR-8 ovarian
OVCAR-5 ovarian = test system: OVCAR-5 ovarian
OVCAR-4 ovarian = test system: OVCAR-4 ovarian
SK-OV-3 ovarian = test system: SK-OV-3 ovarian
IGROV1 ovarian = test system: IGROV1 ovarian
OVCAR-3 ovarian = test system: OVCAR-3 ovarian
HS 578T breast = test system: HS 578T breast
NCI/ADR-RES ovarian = test system: NCI/ADR-RES ovarian

Measured: growth

CCCCN[C@H]1CC[C@@]2(C)[C@@H](CC[C@@]3(C)[C@H]2[C@H](O)C[C@H]2/C(=C(\CCC=C(C)C)C(=O)OC)[C@@H](OC(C)=O)C[C@@]23C)[C@@H]1C
inactive: SR leukemia 74.5% | RPMI-8226 leukemia 95.9% | OVCAR-8 ovarian 102% | OVCAR-5 ovarian 91.4% | OVCAR-4 ovarian 102% | SK-OV-3 ovarian 104% | IGROV1 ovarian 99.2% | OVCAR-3 ovarian 106% | HS 578T breast 87.3%

COP(=O)(OC)C(C)(C)CC(=O)CC(C#N)(C#N)C(C#N)C#N
inactive: SR leukemia 95.5% | RPMI-8226 leukemia 87.8% | OVCAR-8 ovarian 105% | OVCAR-5 ovarian 94.4% | OVCAR-4 ovarian 116% | SK-OV-3 ovarian 101% | IGROV1 ovarian 110% | OVCAR-3 ovarian 114% | HS 578T breast 104% | NCI/ADR-RES ovarian 98.4%

Cn1c(=O)c2[nH]c(N/N=C/c3ccccc3Br)nc2n(C)c1=O
inactive: SR leukemia 89.7% | RPMI-8226 leukemia 105% | OVCAR-8 ovarian 112% | OVCAR-5 ovarian 89.5% | OVCAR-4 ovarian 117% | SK-OV-3 ovarian 117% | IGROV1 ovarian 101% | OVCAR-3 ovarian 119% | HS 578T breast 161% | NCI/ADR-RES ovarian 104%

C=C1C(=O)O[C@H]2[C@H]1CC/C(COC(=O)N[C@H]1C[C@H](O[C@H]3C[C@](O)(C(=O)CO)Cc4c(O)c5c(c(O)c43)C(=O)c3c(OC)cccc3C5=O)O[C@@H](C)[C@H]1O)=C\CC[C@@]1(C)O[C@@H]21
inactive: OVCAR-8 ovarian 66% | OVCAR-5 ovarian 96.4% | OVCAR-4 ovarian 62.5% | SK-OV-3 ovarian 107% | IGROV1 ovarian 56.7% | HS 578T breast 73%
active: SR leukemia 5.44% | RPMI-8226 leukemia -24.2% | OVCAR-3 ovarian -8.47%

Cc1ccc(S(=O)(=O)N2CCCC2CO)cc1 (configuration not stated)
inactive: SR leukemia 112% | RPMI-8226 leukemia 62.6% | OVCAR-8 ovarian 103% | OVCAR-5 ovarian 85.7% | OVCAR-4 ovarian 93.5% | SK-OV-3 ovarian 102% | IGROV1 ovarian 90.6% | OVCAR-3 ovarian 104% | HS 578T breast 79.5%

CCn1c(SCC(=O)c2ccc(Br)cc2)nnc1-c1ccncc1
inactive: SR leukemia 98.3% | RPMI-8226 leukemia 103% | OVCAR-8 ovarian 109% | OVCAR-5 ovarian 108% | OVCAR-4 ovarian 101% | SK-OV-3 ovarian 118% | IGROV1 ovarian 115% | OVCAR-3 ovarian 106% | HS 578T breast 105%

c1ccc(CNc2c3ccccc3nc3ccccc23)cc1
inactive: SR leukemia 11.7% | OVCAR-8 ovarian 26.1% | OVCAR-5 ovarian 45.7% | OVCAR-4 ovarian 43.2% | SK-OV-3 ovarian 46.7% | IGROV1 ovarian 29.8% | OVCAR-3 ovarian 51.7% | HS 578T breast 56.1%
active: RPMI-8226 leukemia 7.65%

CCCCC(=O)c1ccco1
inactive: SR leukemia 98.2% | RPMI-8226 leukemia 85.1% | OVCAR-8 ovarian 98.9% | OVCAR-5 ovarian 84.7% | OVCAR-4 ovarian 97.3% | SK-OV-3 ovarian 89.1% | IGROV1 ovarian 91.1% | OVCAR-3 ovarian 104% | HS 578T breast 95.2%

CCOC(=O)Cn1c(O)c(N=Nc2ccc(S(N)(=O)=O)cc2)c2cc(Br)ccc21
inactive: SR leukemia 75.3% | RPMI-8226 leukemia 79.5% | OVCAR-8 ovarian 56.5% | OVCAR-5 ovarian 85.9% | OVCAR-4 ovarian 31.2% | SK-OV-3 ovarian 81.9% | IGROV1 ovarian 73% | OVCAR-3 ovarian 84.9% | HS 578T breast 89.7%

CCOC(=O)CNP(=O)(OC[C@@H](Cc1ccccc1)NC(=O)c1cc2ccccc2s1)Oc1ccccc1 (some centres not stated)
inactive: SR leukemia 23.9% | RPMI-8226 leukemia 79.6% | OVCAR-8 ovarian 89.1% | OVCAR-5 ovarian 95.4% | OVCAR-4 ovarian 88.4% | SK-OV-3 ovarian 91.2% | IGROV1 ovarian 79.9% | OVCAR-3 ovarian 79.9% | HS 578T breast 76.5% | NCI/ADR-RES ovarian 51.4%

CCOC(=O)c1nc(Nc2ccc(NC(=O)Nc3ccc(F)cc3)cc2)c2ccccc2n1
inactive: SR leukemia 90.2% | RPMI-8226 leukemia 109% | OVCAR-8 ovarian 106% | OVCAR-5 ovarian 108% | OVCAR-4 ovarian 114% | SK-OV-3 ovarian 100% | IGROV1 ovarian 102% | OVCAR-3 ovarian 102% | HS 578T breast 99.9%

C=C(C)[C@@H]1CC[C@]2(C(=O)N3CCN(C)CC3)CC[C@]3(C)[C@H](CC[C@@H]4[C@@]5(C)CC(=C/c6ccncc6)/C(=N/O)C(C)(C)[C@@H]5CC[C@]43C)[C@@H]12
inactive: RPMI-8226 leukemia 46.7% | OVCAR-8 ovarian 85.1% | OVCAR-5 ovarian 86.7% | OVCAR-4 ovarian 69.2% | SK-OV-3 ovarian 98.7% | IGROV1 ovarian 65.1% | OVCAR-3 ovarian 75.2% | HS 578T breast 87.5%
active: SR leukemia 3.4%

O=C(O)CNC1=C(Cl)C(=O)c2ccccc2C1=O
inactive: SR leukemia 107% | RPMI-8226 leukemia 87.4% | OVCAR-8 ovarian 87.9% | OVCAR-5 ovarian 118% | OVCAR-4 ovarian 97% | SK-OV-3 ovarian 114% | IGROV1 ovarian 103% | OVCAR-3 ovarian 97.5% | HS 578T breast 124%

O=C(/C=C(/C=C/c1cccc2[nH]ccc12)OB(F)F)/C=C/c1cccc2[nH]ccc12
active: SR leukemia 3.72% | RPMI-8226 leukemia -31.5% | OVCAR-8 ovarian -30% | OVCAR-5 ovarian -27.6% | SK-OV-3 ovarian -20.7% | IGROV1 ovarian -3.07% | OVCAR-3 ovarian -25.1% | NCI/ADR-RES ovarian 3.47%
inactive: OVCAR-4 ovarian 11.5% | HS 578T breast 10.3%

O=C1/C(=C/c2ccc(-c3ccc(Br)cc3)o2)SC(=S)N1CCc1ccc(O)cc1
inactive: SR leukemia 19.2% | RPMI-8226 leukemia 75.7% | OVCAR-5 ovarian 86% | OVCAR-4 ovarian 38.3% | SK-OV-3 ovarian 76.2% | IGROV1 ovarian 45.2% | OVCAR-3 ovarian 44.3% | HS 578T breast 59.7%
active: OVCAR-8 ovarian 4.49%

COc1ccc(OC)c(C(=O)/C=C/c2cc3c(c(OC)c2OC)OCO3)c1
active: RPMI-8226 leukemia 6.09%
inactive: SR leukemia 17.8% | OVCAR-8 ovarian 58.1% | OVCAR-5 ovarian 121% | OVCAR-4 ovarian 63.4% | SK-OV-3 ovarian 79.1% | IGROV1 ovarian 71.5% | OVCAR-3 ovarian 59.4% | HS 578T breast 75.9%

CCOC(=O)C(=Cc1cccc(Cl)c1)C(=O)OCC
active: SR leukemia 6.69% | RPMI-8226 leukemia -8.77% | OVCAR-8 ovarian -8.33% | IGROV1 ovarian 9.1% | NCI/ADR-RES ovarian 4.71%
inactive: OVCAR-5 ovarian 13.9% | OVCAR-4 ovarian 59.9% | SK-OV-3 ovarian 100% | OVCAR-3 ovarian 33.8% | HS 578T breast 68%

O=C(CI)NC1Oc2ccccc2-c2oc(=O)c(-c3ccccc3)cc21 (configuration not stated)
active: SR leukemia -33.5% | RPMI-8226 leukemia -49.4% | OVCAR-8 ovarian -27.9% | OVCAR-4 ovarian -40.3% | IGROV1 ovarian -59% | OVCAR-3 ovarian -95.1%
inactive: OVCAR-5 ovarian 12.8% | SK-OV-3 ovarian 103% | HS 578T breast 44.3%

c1cc2[nH]ncc2cc1-c1nc2ccc3[nH]ncc3c2c2c1CCCC2
inactive: RPMI-8226 leukemia 19.8% | OVCAR-8 ovarian 17.4% | OVCAR-5 ovarian 32.5% | OVCAR-4 ovarian 39.9% | OVCAR-3 ovarian 28% | NCI/ADR-RES ovarian 26.6%
active: SR leukemia -13.7% | SK-OV-3 ovarian -25.1% | IGROV1 ovarian 8.59% | HS 578T breast 6.02%

Cc1noc(C)c1C(=O)OCc1coc2ccccc2c1=O
inactive: SR leukemia 45.3% | RPMI-8226 leukemia 30.1% | OVCAR-8 ovarian 91.8% | OVCAR-5 ovarian 71.6% | OVCAR-4 ovarian 62.8% | SK-OV-3 ovarian 109% | IGROV1 ovarian 82.6% | OVCAR-3 ovarian 44.9% | HS 578T breast 78.3%

COC(=O)c1cc(-c2ccccc2)[nH]c1N/N=C/c1c(Cl)cccc1Cl
inactive: OVCAR-8 ovarian 15.4% | OVCAR-5 ovarian 21.9% | OVCAR-4 ovarian 64.5% | SK-OV-3 ovarian 24.4%
active: SR leukemia -9.18% | RPMI-8226 leukemia -12.7% | IGROV1 ovarian -44.5% | OVCAR-3 ovarian -76.7% | HS 578T breast -30.4%

CCOC(=O)c1c(NC(=O)c2ccc(C(C)C)cc2)sc2c(CN(C)C)c(O)ccc12
active: SR leukemia -21.5% | RPMI-8226 leukemia -20%
inactive: OVCAR-8 ovarian 89.1% | OVCAR-5 ovarian 64.1% | OVCAR-4 ovarian 87.2% | SK-OV-3 ovarian 99.2% | IGROV1 ovarian 72.5% | OVCAR-3 ovarian 96.1% | HS 578T breast 86.2%

COc1cccc(/C=C/C(=O)c2cc3c(N)c(C(=O)Nc4ccccc4)sc3nc2C)c1
active: RPMI-8226 leukemia -18.7% | OVCAR-8 ovarian 3.31% | IGROV1 ovarian 2.44% | OVCAR-3 ovarian -26.5%
inactive: SR leukemia 10.8% | OVCAR-5 ovarian 46.1% | OVCAR-4 ovarian 61.5% | SK-OV-3 ovarian 94.6% | HS 578T breast 24.6%

CC(=O)c1cc(O)c2ccccc2c1O
inactive: SR leukemia 110% | RPMI-8226 leukemia 46.4% | OVCAR-8 ovarian 86.3% | OVCAR-5 ovarian 109% | OVCAR-4 ovarian 93.4% | SK-OV-3 ovarian 102% | IGROV1 ovarian 52.8% | OVCAR-3 ovarian 91.7% | HS 578T breast 123% | NCI/ADR-RES ovarian 87%

CN(CCn1sc(=O)n(Cc2ccccc2)c1=O)Cc1ccc2c(Cl)cc(Cl)c(O)c2n1
inactive: SR leukemia 39.2% | RPMI-8226 leukemia 45% | OVCAR-8 ovarian 32.7% | OVCAR-5 ovarian 61.4% | OVCAR-4 ovarian 59.3% | SK-OV-3 ovarian 65.4% | IGROV1 ovarian 37.3% | OVCAR-3 ovarian 18.9% | HS 578T breast 68.1%

C=CC(=O)NCc1ccc(Nc2nccc(-c3ccc(N4CCCC4)c(C#N)c3)n2)cc1
inactive: RPMI-8226 leukemia 46.7% | OVCAR-8 ovarian 30.8% | OVCAR-5 ovarian 75.3% | OVCAR-4 ovarian 16.2% | SK-OV-3 ovarian 29.6% | IGROV1 ovarian 25.2% | OVCAR-3 ovarian 33.4% | HS 578T breast 25.4% | NCI/ADR-RES ovarian 34.4%
active: SR leukemia 5.13%
